The values below come from PubChem BioAssay.

The structures appear in SMILES notation. Active and inactive are the calls of the source.

Assay [1] relates to Plasmodium falciparum Sir2 (PF13_0152, Sir2A). Kind of assay: pfSir2 binders on small-molecule microarrays, primary screen, biochemical, small-molecule microarray, 635 nm fluorescence (AID 1098).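 Further: score merges spot fluorescence intensity with its signal-to-noise ratio.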 The settings on record: small-molecule microarray binding, fluorescence 635 nm; higher = more signal.
Assay [2] in a line: small-molecule microarray binders of probe aDKK1, primary screen, biochemical, biotinylated probe, 635/667 nm fluorescence (AID 1099).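 Further: score merges 667nm spot fluorescence with signal to noise across triplicate slides; reference of the scale not given here.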 The settings on record: higher = more signal.
The nature of assay [3]: small-molecule microarray binders of probe aCHRDL2, primary screen, biochemical, biotinylated probe, 635/667 nm fluorescence (AID 1100). The settings on record: higher = more signal.
A short description of assay [4]: splicing luciferase reporter signal modulators, primary screen, spliceosome inhibition project, cell-based, HEK293, splice +/- reporter (AID 1101).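 Further: HEK293 cells carrying a splicing-competent luciferase reporter gene; test concentration not given here.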 The settings on record: luminescence, 24 h, higher = more signal, called active from +8 up or from −8 down.
Assay [5] addresses Fibroblast growth factor 10 (Homo sapiens) (UniProt O15520). Kind of assay: FGF10 binders on small-molecule microarrays, primary screen, biochemical, small-molecule microarray, 635 nm fluorescence (AID 1102). The settings on record: FGF10 binding, fluorescence 635 nm, higher = more signal.
Assay [6] has as its system glycogen synthase kinase-3 (GSK3A per assay name; protocol says GSK3B). The assay can be described thus: GSK3 binders on small-molecule microarrays, primary screen, biochemical, small-molecule microarray, 635 nm fluorescence, GSK3A (AID 1103). Further: the record names both GSK3A and GSK3B. The settings on record: small-molecule microarray binding, fluorescence 635 nm; higher = more signal.
Assay [7] addresses Epidermal growth factor receptor (Homo sapiens) (UniProt P00533). Kind of assay: EGFR binders on small-molecule microarrays, primary screen, biochemical, small-molecule microarray, 635 nm fluorescence (AID 1104).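 Further: score merges 667 nm emission intensity with spot signal to noise over triplicate slides.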 The settings on record: EGFR binding, higher = more signal.
Assay [8] concerns the target Follistatin-related protein 3 (Homo sapiens) (UniProt O95633). The assay can be described thus: FSTL3 binders on small-molecule microarrays, primary screen, biochemical, small-molecule microarray, 635 nm fluorescence (AID 1105).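 Further: score merges emission near 667 nm and signal to noise per printed spot across three slides.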 The conditions noted are these: FSTL3 binding, higher = more signal.
The target of assay [9] is Dickkopf-related protein 1 (Homo sapiens) (UniProt O94907). Kind of assay: DKK1 binders on small-molecule microarrays, primary screen, biochemical, small-molecule microarray, 635 nm fluorescence scan (AID 1106).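 Further: score merges emission near 667 nm with signal to noise over three replicate slides.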 The conditions noted are these: DKK1 binding, higher = more signal.
Chain of Dickkopf-related protein 1 (Homo sapiens) (O94907 whole entry, looked up): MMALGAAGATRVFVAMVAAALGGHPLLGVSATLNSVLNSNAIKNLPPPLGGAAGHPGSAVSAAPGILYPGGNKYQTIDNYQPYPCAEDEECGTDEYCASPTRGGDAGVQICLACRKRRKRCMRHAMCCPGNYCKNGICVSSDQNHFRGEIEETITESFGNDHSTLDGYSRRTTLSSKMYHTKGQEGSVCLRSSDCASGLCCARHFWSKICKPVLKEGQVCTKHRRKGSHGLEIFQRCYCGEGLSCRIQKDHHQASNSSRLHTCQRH
Assay [10] has as its system Inhibin beta A chain (activin A). Kind of assay: INHBA (activin A) binders on microarrays, primary screen, biochemical, small-molecule microarray, 635 nm fluorescence scan (AID 1107).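 Further: mouse activin A protein probed at 4.33 µg/mL on printed slides; score merges bound-protein fluorescence near 667 nm with spot signal-to-noise.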 The settings on record: small-molecule microarray binding, higher = more signal.

Chain of Epidermal growth factor receptor (Homo sapiens) (P00533 whole entry, looked up): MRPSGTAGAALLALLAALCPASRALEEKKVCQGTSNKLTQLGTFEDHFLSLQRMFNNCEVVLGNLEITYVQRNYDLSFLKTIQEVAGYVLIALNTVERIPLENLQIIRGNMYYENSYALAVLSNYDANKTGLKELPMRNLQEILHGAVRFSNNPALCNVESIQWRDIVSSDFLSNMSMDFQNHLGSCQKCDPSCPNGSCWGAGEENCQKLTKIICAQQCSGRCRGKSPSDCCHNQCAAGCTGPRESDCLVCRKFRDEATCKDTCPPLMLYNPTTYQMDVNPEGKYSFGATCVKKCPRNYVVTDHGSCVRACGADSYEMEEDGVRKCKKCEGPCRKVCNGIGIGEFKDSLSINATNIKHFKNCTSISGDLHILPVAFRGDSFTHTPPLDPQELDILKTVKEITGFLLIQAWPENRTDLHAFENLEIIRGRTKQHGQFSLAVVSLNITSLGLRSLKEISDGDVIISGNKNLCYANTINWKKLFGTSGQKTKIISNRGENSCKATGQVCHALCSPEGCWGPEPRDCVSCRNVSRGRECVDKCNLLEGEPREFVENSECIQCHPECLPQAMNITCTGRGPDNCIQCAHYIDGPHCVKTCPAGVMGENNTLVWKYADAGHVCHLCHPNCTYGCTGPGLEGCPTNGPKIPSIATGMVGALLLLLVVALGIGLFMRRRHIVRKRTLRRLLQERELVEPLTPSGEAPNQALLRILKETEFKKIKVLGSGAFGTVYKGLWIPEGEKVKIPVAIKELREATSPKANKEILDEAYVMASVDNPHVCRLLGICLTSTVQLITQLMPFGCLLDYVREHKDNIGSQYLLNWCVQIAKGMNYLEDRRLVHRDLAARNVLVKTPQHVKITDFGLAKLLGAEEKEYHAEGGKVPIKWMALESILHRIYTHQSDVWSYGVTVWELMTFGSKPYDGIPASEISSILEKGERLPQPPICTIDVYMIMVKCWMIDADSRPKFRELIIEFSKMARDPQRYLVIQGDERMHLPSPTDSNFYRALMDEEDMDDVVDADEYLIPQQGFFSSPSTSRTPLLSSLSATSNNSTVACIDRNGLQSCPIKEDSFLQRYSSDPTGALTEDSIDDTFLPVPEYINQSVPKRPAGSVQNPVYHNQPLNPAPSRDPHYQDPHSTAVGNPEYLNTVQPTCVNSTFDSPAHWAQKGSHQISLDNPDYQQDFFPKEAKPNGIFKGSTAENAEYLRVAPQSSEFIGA
Chain of Follistatin-related protein 3 (Homo sapiens) (O95633 whole entry, looked up): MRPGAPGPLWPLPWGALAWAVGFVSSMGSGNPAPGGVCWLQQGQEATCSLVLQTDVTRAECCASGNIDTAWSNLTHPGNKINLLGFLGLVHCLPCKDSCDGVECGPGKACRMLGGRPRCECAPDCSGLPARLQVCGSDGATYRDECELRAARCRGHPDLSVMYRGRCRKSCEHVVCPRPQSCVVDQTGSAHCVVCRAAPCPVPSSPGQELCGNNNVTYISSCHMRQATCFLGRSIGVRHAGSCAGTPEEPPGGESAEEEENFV
Chain of Fibroblast growth factor 10 (Homo sapiens) (O15520 whole entry, looked up): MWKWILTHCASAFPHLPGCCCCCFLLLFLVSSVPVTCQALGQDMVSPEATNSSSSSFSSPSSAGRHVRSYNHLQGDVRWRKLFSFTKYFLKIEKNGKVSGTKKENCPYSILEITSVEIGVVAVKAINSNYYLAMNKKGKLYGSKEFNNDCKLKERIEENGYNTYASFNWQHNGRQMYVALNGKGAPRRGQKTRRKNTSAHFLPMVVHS

In the case of `CCCCC[C@H]1OC[C@@]23C=C(Br)[C@@H](CC12)[C@@]1(CO1)C3=O` (stereo not given in full), the composite z-score in [1] was -0.501; in [2] it was -0.323; in assay [3] it was -0.515; in assay [5] it was 0.106; in [6] it was -0.0067; in assay [7] it was 0.0985. For the same compound, the composite z-score in assay [8] was -0.0915; in assay [9], 0.103; in assay [10] it was 0.0936. Further, in [4], the z-score is 0.424 (inactive).

With `COc1cc(OC)c(C(O)C2C=CC3C(=O)N(Cc4ccccc4)C(=O)C3N2n2cnnc2)cc1Br` (stereo not given), the composite z-score is 1.36 in assay [1]; 0.287 in assay [2]; 0.373 in assay [3]; 1.05 in [5]; 1.26 in assay [6]; -0.496 in assay [7]. Further, the composite z-score was 0.777 in assay [8], -1.05 in [9] and -0.769 in [10]. Also, the z-score in assay [4] is -1.21 (inactive).

For the compound `Cc1ccccc1C(O)C1C=CC2C(=O)NC(=O)C2N1Nc1ccccn1` (stereo not given), the composite z-score is 0.105 in assay [1]; 0.145 in assay [2]; 0.397 in [3]; -0.209 in assay [5]; 0.0301 in assay [6]; 0.262 in assay [7]. Moreover, the composite z-score in [8] is 0.056; in assay [9], 0.144; in assay [10], 0.605. The z-score in assay [4] is 1.55 (inactive).

Regarding `CCCC=C(CCC)[C@@H](NS(=O)(=O)CC12CCC(CC1=O)C2(C)C)c1ccc(C(=O)OC)cc1` (stereo not given in full), the composite z-score is 0.765 in assay [1]; 0.615 in assay [2]; 0.143 in assay [3]; 0.5 in assay [5]; 0.233 in [6]; 0.273 in [7]. Moreover, the results for the composite z-score in assay [8], in [9] and in assay [10] were 0.337, 0.336 and -0.0344, respectively. Further, in [4], the z-score is -0.422 (inactive).

With `CC(C)N1C(=O)C[C@@](C(=O)O)(c2ccc([N+](=O)[O-])cc2)[C@H]1c1ccc(CO)cc1`, the composite z-score in assay [1] was 1.08; in assay [2], 0.744; in assay [3] it was 1.11; in [5] it was -0.443; in assay [6], -0.381; in assay [7] it was -1.12. Further, the composite z-score is -0.633 in [8], -0.803 in [9] and 0.593 in assay [10]. Further, the z-score in [4] was -0.186 (inactive).

On to `COCCOC(=O)N1C(=O)[C@@]2(c3cc(C#CCCO)ccc31)[C@H](c1ccc(OCCO)cc1)N1[C@H](c3ccccc3)[C@H](c3ccccc3)OC(=O)[C@H]1[C@@H]2C(=O)Nc1nc2ccccc2s1`, for which the composite z-score in [1] was 0.755; in [2], 0.901; in assay [3] it was 0.771; in assay [5], 0.898; in [6], 1.29; in assay [7], 0.27. Besides, the composite z-score was determined as 1.24 in [8], 0.87 in assay [9] and 0.854 in assay [10]. In [4], the z-score was 1.06 (inactive).

As to `CC(c1ccccc1)C(O)C1C=CC2C(=O)N(C)C(=O)C2N1Nc1ccccc1` (stereo not given), the composite z-score worked out at 1.25 in assay [1]; 1.04 in assay [2]; 1.2 in assay [3]; 0.663 in [5]; 0.515 in assay [6]; 0.0188 in assay [7]. For the same compound, the composite z-score in assay [8] was 0.359; in assay [9], -0.452; in [10] it was 0.965. In addition, the z-score in assay [4] was 1.31 (inactive).

For the compound `O=C1CS(=O)(=O)C(c2cccc([N+](=O)[O-])c2)N1c1ccccc1` (stereo not given), the composite z-score in assay [1] was found to be 0.175; in [2] it was 0.913; in assay [3] it was 0.157; in [5], 1.03; in assay [6] it was 0.117; in [7] it was 0.591. For the same compound, the composite z-score in assay [8] was found to be 0.6; in assay [9], 0.625; in [10] it was 0.32. In addition, the z-score in assay [4] is -0.856 (inactive).

As to `O=C1NC(=O)C2C1C=CC(C(O)c1ccco1)N2Nc1ccc(Cl)cc1Cl` (stereo not given), the composite z-score in [1] was 0.029; in assay [2] it was 0.549; in assay [3] it was 0.609; in [5], -0.0176; in assay [6] it was 0.109; in assay [7], -0.301. For the same compound, the composite z-score in [8] was 0.799; in assay [9], -0.0083; in [10] it was 1.39. Besides, the z-score in assay [4] is 0.545 (inactive).

`COC(=O)[C@@]1(Cc2ccc(F)cc2)[C@H]2c3cc(C(=O)N4CCCC4)n(Cc4ccc(C)c(F)c4F)c3C[C@H]2CN1C(=O)c1ccccc1`: the composite z-score is 0.961 in [1]; 0.902 in [2]; 0.931 in assay [3]; -0.291 in assay [5]; -0.931 in assay [6]; -0.499 in [7]. Also, the composite z-score in [8] is -1.07; in assay [9], -0.453; in assay [10], 1.42. Further, the z-score in assay [4] was -4.09 (inactive).

On to `C=C(C(=O)CC[C@H](OC(=O)c1ccccc1-c1ccccc1C(=O)O)c1cccc(OCCO)c1)C(C)C`, for which the composite z-score in assay [1] was 0.627; in assay [2], 0.414; in [3], -0.265; in assay [5], 0.353; in assay [6], -0.418; in assay [7], -0.803. Also, the composite z-score in assay [8] turned out to be 0.0151; in [9], 0.0159; in assay [10], 0.495. Also, the z-score in assay [4] is -0.369 (inactive).
